Shn3 inh set2: inhibitors of Schnurri-3 3'UTR reporter in osteoblasts; Clone20 osteoblast Shn3 3'UTR firefly luciferase, 24 h; inhibition, % at 12.5 µM; 360,000 tested, 0.52% active;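 active means mean inhibition of at least 75% with every replicate also reaching 75%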;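 further: 0% = median of neutral control wells and 100% = pilot-screen positive control compound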
697 NFkB inh: lowers PMA/ionomycin-induced NF-kB signal in 697 B cells. 697 B-cell NF-kB luciferase reporter, 16 h. inhibition, % at 4 µM. 330,000 tested, 0.33% active; in the data active means inhibition above about 35%
Mdm2 MdmX PPI: disrupts the human Mdm2-MdmX interaction | O15151+Q00987 | SaOS-2 split-luciferase Mdm2/MdmX complementation, luminescence | inhibition, % at 8 µM | 330,000 tested, 3% active | AID 485346;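 active means inhibition of at least 50% at 8 µM in the primary screen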
Jurkat NFkB inh: lowers PMA/ionomycin-induced NF-kB signal in Jurkat cells; PMA/ionomycin-induced NF-kB luciferase reporter, luminescence; inhibition, % at 4 µM; 330,000 tested, 0.53% active; AID 435003; in the data active means inhibition above about 50%
Gli-Sufu block: blocks Gli-Sufu signaling in a luciferase reporter. AID 588413. 340,000 tested, 0.74% active. Sufu-KO-LIGHT fibroblasts, Gli luciferase reporter luminescence. inhibition, % at 5 µM;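 active means inhibition above about 55%, limit read from the data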;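 further: 0% = DMSO-treated cells and 100% = wells with medium but no cells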
Mdm2 MdmX conf: human Mdm2/MdmX binding inhibition, confirmed; 10,000 tested, 55% active; luminescent assay; shares compounds with Mdm2 MdmX PPI; inhibition, % at 8 µM; in the data active means inhibition above about 40%
Full FLuc ctr: full-length luciferase inhibition in Mdm2/MdmX counter-screen. shares compounds with Mdm2 MdmX PPI. SaOS-2 full-length luciferase counterscreen, luminescence. inhibition, % at 8 µM. 6,200 tested, 77% active. AID 504607;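 active means mean inhibition at 8 µM reaching about 37%, which flags the compound as non-specific, limit read from the data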;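 further: p53-null SaOS-2 cells with luciferase driven by a doxycycline-inducible promoter; compound on cells about two nights before reading with doxycycline added after day one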
An asterisk follows results filed as active; . = no result shown. A selection: hits, their analogues and other compounds. The true share with any hit is near 3.8%.

SMILES | Shn3 inh set2 | 697 NFkB inh | Mdm2 MdmX PPI | Jurkat NFkB inh | Gli-Sufu block | Mdm2 MdmX conf | Full FLuc ctr
CC(=O)NC(c1cccs1)c1cc(F)c2cccnc2c1O (centres undefined) | 84.1 | -24.5 | 62.7* | 37.7 | 47.5 | 66.8* | 30.4
O=C(CN1C(=O)/C(=C\c2ccccc2Cl)Oc2ccccc21)NCc1cccnc1 | -1.0 | -11.2 | 75.7* | -13.6 | -8.1 | 1.1 | .
CCOc1ccc(C(=O)Nc2nnc(S(=O)(=O)Nc3ccccc3C)s2)cc1 | -24.0 | 6.6 | 12.2 | -6.3 | -4.9 | . | .
Cc1ccc(NC(=O)c2cc3c(=O)oc4ccc(C)cc4c3s2)nc1 | . | 21.2 | 75.2* | 12.6 | . | 11.5 | .
COc1ccc(CCNCC(O)Cn2c3ccccc3c3ccccc32)cc1OC (centres undefined) | 1.5 | 11.6 | 92.5* | 10.4 | 10.8 | 36.5 | 55.2*
CSc1nnc(CCNS(=O)(=O)c2ccccc2Br)n1C | -8.6 | -3.2 | -6.0 | 15.4 | 1.2 | . | .
Cc1oc(-c2cccc(Cl)c2)nc1CN1CCC(C(=O)NCCCN2CC(C)CC(C)C2)CC1 (centres undefined) | -13.5 | -0.2 | 99.7* | 44.1 | 29.3 | 98.4* | 52.7*
Cc1ccc(NC(CNS(=O)(=O)c2ccc(Cl)cc2)c2ccccc2)cc1 (centres undefined) | 25.7 | -1.5 | 52.1* | 1.9 | -2.2 | 19.6 | .
CC(C)[C@H](CO)Nc1nc(Nc2ccc(Cl)c(C(=O)O)c2)c2ncn(C(C)C)c2n1 | -11.4 | 2.4 | 14.8 | 12.6 | 4.5 | . | .
COCCNC(=O)c1ccc2c(Cl)c3c(nc2c1)CCC3 | -59.9 | -26.7 | -26.2 | -48.1 | 20.1 | . | .
Cc1cc2c(Nc3cccc(O)c3)ncnc2s1 | -2.5 | -2.7 | 24.4 | -7.7 | -14.3 | . | .
O=C(CCN1C(=O)/C(=C/c2ccccc2Cl)SC1=S)NNC(=O)c1cccnc1 | 3.5 | -5.7 | 2.4 | -2.7 | 5.5 | . | .
Cc1nc2cc(NCc3ccc(Cl)cc3)ccc2n1C | -27.1 | -202.0 | -137.9 | -133.4 | -29.5 | . | .
CCOc1cc(CNCCN2CCOCC2)ccc1OCc1ccccc1Cl | -35.4 | -5.9 | 25.1 | 6.3 | 5.7 | . | .
COC(=O)c1c(-c2ccc(OC)cc2)sc2ccc(-c3ccc4c(c3)OCO4)cc12 | 11.5 | -16.6 | 9.7 | -5.4 | -8.4 | . | .
O=C(NCc1ccccc1)c1ccc(CN2CCC(Cc3ccccc3)CC2)cc1 | 5.4 | -9.8 | 53.9* | -6.0 | 1.9 | 28.3 | .
O=S(=O)(NCc1ccccc1)NCc1ccc(Cl)cc1Cl | 8.2 | -9.8 | 5.6 | 7.1 | 0.9 | . | .
CCOC(=O)c1sc2nc(C)nc(NCc3ccccc3)c2c1C | 14.5 | -4.5 | 52.0* | 31.5 | 1.7 | 25.8 | 112.9*
CC(C)(C)NC(=O)C(c1ccncc1)N(C(=O)c1csnn1)c1cccc2ccccc12 (centres undefined) | 8.8 | 8.4 | 9.9 | 5.1 | 6.1 | . | .
O=c1c(Cl)cc(Cl)nn1-c1ccccc1 | 26.3 | -15.4 | 54.7* | -1.0 | -0.5 | 27.8 | .
CS(=O)(=O)N1CCN(C(=O)c2cc(-c3cccnc3)nc3ccc(Cl)cc23)CC1 | -3.2 | 17.3 | -3.0 | -2.3 | -0.8 | . | .
C=CCN1C(=O)/C(=C2/Sc3ccc(OC)cc3N2C)SC1=Nc1cccc(O)c1 | 4.3 | 9.5 | 66.9* | -0.5 | 12.6 | 29.0 | .
COc1cc(/C=C2\COC/C(=C\c3ccc(O)c(OC)c3)C2=O)ccc1O | . | -60.6 | 100.3* | 3.6 | 1.3 | 100.1* | 53.0*
COc1ccc(CCCC(=O)NCc2ccccc2)cc1C | 7.3 | -21.7 | 53.3* | 41.3 | -3.2 | 48.1* | 71.5*
COc1ccccc1CNC(=O)COC(=O)c1cc2ccccc2o1 | -0.8 | 6.3 | 12.6 | 3.4 | 3.3 | . | .
SMILES | Shn3 inh set2 | 697 NFkB inh | Mdm2 MdmX PPI | Jurkat NFkB inh | Gli-Sufu block | Mdm2 MdmX conf | Full FLuc ctr
O=C(NCCOc1ccccc1Cl)c1cccc2c1C(=O)c1ccc(Cl)cc1S2(=O)=O | -6.0 | 5.5 | 59.3* | 4.3 | -9.1 | -3.4 | .
O=C(O)C1CC(Br)C(Br)CC1C(=O)O (centres undefined) | -7.9 | . | . | . | . | . | .
C/C(Cl)=C\Cn1c(O)c(N=NC(N)=S)c2cc(Br)ccc21 | 21.1 | 17.6 | 74.6* | 4.6 | 13.1 | 49.0* | 74.4*
C=C(c1ccc2nc(NC(=O)OC)[nH]c2c1)c1cccs1 | -4.4 | . | . | . | 12.7 | . | .
COc1ccc(C2CC(c3ccccc3OC(C)=O)=NN2C(=O)/C=C/c2ccccc2)cc1OC (centres undefined) | 10.7 | 0.3 | 41.4 | 12.1 | 8.0 | . | .
COc1ccc2nc(N/C(N)=N/C(=S)Nc3cccc(C)c3)nc(C)c2c1 | 2.9 | -18.0 | 36.7 | -42.7 | -17.9 | . | .
O=C(COc1ccc2c3c(c(=O)oc2c1)CCCC3)NCc1cccnc1 | 12.8 | 19.0 | 13.6 | -8.9 | -13.1 | . | .
COc1ccccc1Nc1nnc(SCC(=O)NC(=O)Nc2ccc3c(c2)OCCO3)s1 | 25.6 | -3.7 | 67.7* | 10.6 | 10.4 | 57.5* | 44.1*
COc1ccc(CNc2ncnc3sccc23)cc1OC | 82.0 | -8.5 | 17.3 | 30.4 | 30.1 | . | .
CN(c1ncnc(N)c1[N+](=O)[O-])C1CCCCC1 | 8.6 | -18.0 | 80.2* | 22.3 | -15.3 | 81.6* | 51.3*
O=[N+]([O-])c1ccc(S(=O)(=O)c2ccccc2)nc1 | 92.8* | -75.6 | 95.1* | 25.4 | 31.7 | 97.0* | 50.2*
CN1CCN(NS(=O)(=O)c2ccc(Cl)cc2)CC1 | 5.8 | 9.2 | 28.3 | 19.9 | -2.1 | . | .
CC1=CC(C)(C)n2c(O)c(C3=NC(=S)NC3=O)c3cc(OC(=O)c4cccc5ccccc45)cc1c32 | 27.8 | -8.0 | 77.1* | 4.5 | 15.8 | 13.8 | .
CC(C)C(NS(=O)(=O)c1ccccc1)C(=O)OCc1cc([N+](=O)[O-])cc2c1OCOC2 (centres undefined) | 0.4 | . | . | . | -1.6 | . | .
Cc1nc2c(sc(=S)n2Cc2ccco2)c(=O)n1CC(=O)Nc1cc(F)ccc1F | 4.0 | -5.1 | 30.6 | -11.4 | 5.2 | . | .
Cc1cc(-c2ccc(C)c(S(=O)(=O)NCc3cccc(Br)c3)c2)on1 | 2.8 | -5.9 | 23.0 | 10.9 | 6.8 | . | .
Brc1ccc(N=Nc2ccc3ccccc3n2)cc1 | 81.6 | -127.1 | 78.6* | 47.2 | -27.0 | 71.7* | 47.7*
Cc1ccc(-c2nc(C3CCN(S(=O)(=O)c4ccc(C(F)(F)F)cc4)CC3)no2)cc1 | 9.1 | 17.9 | 55.8* | -1.3 | 4.9 | 2.6 | .

From PubChem BioAssay
